# From PubChem BioAssay (EPA / NIEHS)
# Active and inactive are the calls of the source. The calls were made as follows: active = hit-call score of the fitted dose curve at least 0.9, where 1 is the maximum; inactive = score below 0.9.
# Assay: ATG_M_19_CIS: Attagene CIS-FACTORIAL HepG2 Assay for M19 Transcription Factor (Internal Marker) (AID 2282939)
# Conditions: HepG2 Attagene CIS-FACTORIAL M19 internal marker reporter; actives raise or lower the signal
# Description: ATG_CIS is a cell-based, multiplexed-readout assay that uses HepG2, a human liver cell line, with measurements taken at 24 hours after chemical dosing in a 24-well plate.ATG_M_19_CIS is one of 52 assay component(s) measured or calculated from the ATG_CIS assay. It is designed to make measurements of mRNA induction, a form of inducible reporter, as detected with fluorescence intensity signals by Reverse transcription polymerase chain reaction (RT-PCR) and Capillary electrophoresis technology.Data from the assay component ATG_M_19_CIS was analyzed into 1 assay endpoint. This assay endpoint, ATG_M_19_CIS, was analyzed with bidirectional fitting relative to DMSO as the negative control and baseline of activity. Using a type of inducible reporter, measures of mRNA for gain or loss-of-signal activity can be used to understand the background control at the transcription factor-level as they relate to the gene . Furthermore, this assay endpoint can be referred to as a secondary readout, because this assay has produced multiple assay endpoints where this one serves a background control function. To generalize the intended target to other relatable targets, this assay endpoint is annotated to the background measurement intended target family, where the subfamily is internal marker.
# Human liver HepG2 cells are transiently transfected with multiple reporter transcription units (MRTUs) in 6-well plates using FuGene 6 reagent (Roche; 3 ml FuGene/1 mg DNA). The MRTU constructs are regulated by a cis-regulating element (promoter). […] A major difference between the CIS and TRANS system is that in CIS activities of endogenous TFs are measured, whereas the TRANS assay evaluates changes in activities of exogenous, chimeric NR-Gal4 proteins. […] At the end of 24 hour incubation, total RNA was isolated using TriZol reagent (Invitrogen). The isolated RNA is then reverse-transcribed using oligo(dT) primer and Mo-MLV reverse transcriptase (Invitrogen) with DNAse I (Ambion) treatment for 30 min. The one-tenth of the produced cDNA was amplified by PCR using Taq DNA polymerase (Invitrogen) and two reporter sequence-specific primers. The PCR products were fluorescently labeled by primer extension with 6-arboxyfluorescein (6-FAM) 5'-labeled reporter sequence-specific primer (2 min at 95 C, 20 s at 68 C and 10 min at 72 C) and these products were digested with 5U of HpaI (New England Biolabs) for 2h at 37 C. The fragments were purified using Qiaquick PCR columns (Qiagen), analyzed on an ABI 3130xL genetic analyzer (Applied Biosystems) with peak positions identified by using a set of X-rhodamine (ROX)-labeled MapMarker1000 molecular weight standards (BioVentures). The raw capillary electrophoresis data was processed using Attagraph software (Attagene).
row,Structure (SMILES),outcome
1,O=[N+]([O-])C=Cc1ccccc1,inactive
2,Oc1ccc(Cl)cc1,inactive
3,CC1(C)C(=O)NC(=O)NC1=O,inactive
4,COc1ccc(CO)cc1,inactive
5,CC(C)c1ccc(O)cc1,inactive
6,CCC1CCC(=O)O1 (stereo not given),inactive
7,CCNCC,inactive
8,C[C@]12CC[C@H](O)C[C@H]1CC[C@@H]1[C@@H]2C[C@@H](O)[C@]2(C)[C@@H](C3=CC(=O)OC3)CC[C@]12O,inactive
9,CCOC(=O)C1OC1(C)c1ccccc1 (stereo not given),inactive
10,CCCCCc1cc(O)cc(O)c1,inactive
11,C=C(Cl)Cl,inactive
12,O=C(O)COc1ccccc1,inactive
13,C=CC(=O)OCCCCOC(=O)C=C,inactive
14,CSc1nc(N=[N+]=[N-])nc(NC(C)C)n1,inactive
15,ClCC(Cl)Cl,inactive
16,CCCCOP(=O)(O)OCCCC,inactive
17,CC(C)(C)C(=O)CCl,inactive
18,CCCCCCCCCCCCCCCC[N+](C)(C)C,inactive
19,C=COCCCl,inactive
20,O=C(O)c1cc[c]([Hg][Cl])cc1,inactive

row,Structure (SMILES),outcome
1,Nc1ccc(Cl)c(Cl)c1,inactive
2,Cc1ccc(C)c2ccccc12,inactive
3,C=CC(=O)OC,inactive
4,Nc1ccc(-c2ccc(N)c(N)c2)cc1N,inactive
5,[Cl][Sb]([Cl])[Cl],inactive
6,NNc1ccccc1,inactive
7,c1cc(OCC2CO2)ccc1Cc1ccc(OCC2CO2)cc1 (stereo not given),inactive
8,c1ccc(P(c2ccccc2)c2ccccc2)cc1,inactive
9,Oc1ccc(C2(c3ccc(O)cc3)c3ccccc3-c3ccccc32)cc1,inactive
10,O=[N+]([O-])c1cc([N+](=O)[O-])c2ccccc2c1,inactive
11,O=C(CCl)c1ccccc1,inactive
12,CCCCOC(=O)CCC(=O)OCCCC,inactive
13,O=[N+]([O-])c1cc(C(F)(F)F)c(Cl)c([N+](=O)[O-])c1Cl,inactive
14,CC(Cc1ccc(C(C)(C)C)cc1)CN1C[C@@H](C)O[C@@H](C)C1 (stereo not given in full),inactive
15,C[N+](C)=CCl,inactive
16,COC(=O)c1ccccc1S(=O)(=O)NC(=O)Nc1nc(C)cc(C)n1,inactive
17,C=C(Cl)CCl,inactive
18,c1ccc2c(c1)CCCC2,inactive
19,Cc1cc(C)c(C2=C(OC(=O)CC(C)(C)C)C3(CCCC3)OC2=O)c(C)c1,inactive
20,CC1(C)CC(=O)CC(C)(C)N1[O],inactive
